Reference: PubChem BioAssay AID1851 (National Center for Advancing Translational Sciences (NCATS), 2009)
“And” between values parts separate entries of the source, which are not always exact repeats. Equal entries are not always repeated. The whole screen tested about 16,000 compounds, of which about 5,700 (36%) were called active. Another 24% or so got no clear call; they are omitted. Calls follow the shape of the dose curve; as a rule, active = well fitted curve in the direction sought with a large enough effect; inconclusive = small, poorly fitted or top-dose-only effect, or effect the other way; inactive = no such curve, though single readings can be large or run the other way. The list shows a part of the results.

molecular target: Cytochrome P450 1A2 (Homo sapiens) (UniProt P05177); test: Cytochrome panel assay with activity outcomes; conditions: recombinant CYP, pro-luciferin dealkylation, luminescence, p450-cyp1a2; series mostly up to 57.1 µM
Experimental: The P450 gene superfamily is involved in the metabolism and clearance of xenobiotics. This assay used various human CYP P450 isozymes to measure the dealkylation of various pro-luciferin substrates to luciferin. The luciferin is then measured by luminescence after the addition of a luciferase detection reagent. Pro-luciferin substrate concentration in the assay was equal to its KM for its CYP P450 isozyme. Inhibitors and some substrates limit the production of luciferin, and decrease measured luminescence.
NCGC Assay Protocol Summary:
1, Reagent, 2 uL, Isozyme and Pro-Luciferin
2, Library compounds, 23 nl, 40 uM to 0.24 nM dilution series
3, Controls, 23 nl, Isozyme specific inhibitor
4, Reagent, 2 uL, NADPH regeneration solution
5, Incubation time, 60 min, Isozyme specific temperature
6, Reagent, 4ul, Detection reagent
7, Incubation time, 20 min, Isozyme specific temperature
8, Detection, 1 sec, ViewLux luminescent read
The luciferase-based P450-GloTM Screening Systems were obtained from Promega (Madison, WI) for CYP 1A2 (V9770), CYP 2C9 (V9790), CYP2 C19 (V9880), CYP 2D6 (V9890), and CYP 3A4 Luciferin-PPXE (V9910) and were adapted for 1,536-well microplates and an automated protocol. The control compounds furafylline for 1A2 (F124), sulfaphenazole for CYP 2C9 (S0758), ketoconazole for CYP 2C19 (K1003), quinidine for 2D6 (Q3625), and ketoconazole for 3A4 (K1003) were purchased from Sigma Aldrich (St. Louis, MO). Recombinant P450 enzymes were obtained from baculovirus constructs expressed in insect cells (BD/Gentest).
Medium-binding white solid Kalypsys plates used. Mixtures kept on ice. 1A2: 10 nM 1A2, 100 uM Luc-ME, 100 mM KPO4; 2C9: 10 nM 2C9, 100 uM Luc-H, 25 mM KPO4; 2C19: 5 nM 2C19, 10 uM Luc-H EGE, 50 mM KPO4; 2D6: 5 nM 2D6, 30 uM Luc-ME EGE, 100 mM KPO4; 3A4: 10 nM, 25 uM Luc-PPXE. All amounts are reflected in their final concentration, working concentration is 2x.
NADPH regeneration solution: 1.3 mM NADP+, 3.3 mM glucose-6-phosphate, 3.3 mM MgCl2, 0.4 U/mL glucose-6-phosphate dehydrogenase for all isozymes, 200 mM KPO4 for 3A4. Mixture prepared at RT but kept on ice during automated run.
RT incubation in auxilliary plate hotel for 1A2, 2D6, and 3A4; 37C for 2C9 and 2C19.
Keywords: P450, CYP1A2, CYP2C19, CYP2C9, CYP2D6, CYP3A4, Luciferase, MLSMR, MLSCN, NIH Roadmap, qHTS, NCGC
% is scaled to controls: 0 for no effect and ±100 for the full control effect.

Chain of Cytochrome P450 1A2 (Homo sapiens) (P05177 whole entry, looked up): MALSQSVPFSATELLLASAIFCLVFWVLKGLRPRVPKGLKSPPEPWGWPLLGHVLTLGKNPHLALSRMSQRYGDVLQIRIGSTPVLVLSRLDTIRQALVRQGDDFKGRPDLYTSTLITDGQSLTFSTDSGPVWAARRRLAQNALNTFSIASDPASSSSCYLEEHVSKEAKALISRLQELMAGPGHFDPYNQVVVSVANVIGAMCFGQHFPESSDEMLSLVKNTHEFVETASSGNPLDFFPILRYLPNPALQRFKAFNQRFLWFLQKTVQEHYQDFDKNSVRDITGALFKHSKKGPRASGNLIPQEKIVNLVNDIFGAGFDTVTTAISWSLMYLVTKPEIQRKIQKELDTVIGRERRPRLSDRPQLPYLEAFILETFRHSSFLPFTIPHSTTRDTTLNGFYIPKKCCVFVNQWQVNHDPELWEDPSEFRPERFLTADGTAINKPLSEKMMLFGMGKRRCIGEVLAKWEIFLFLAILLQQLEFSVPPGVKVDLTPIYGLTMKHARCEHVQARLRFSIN

activity, negative = inhibition, inactive:
Cc1ncc(CSC(=N)N)n1Cc1ccccc1 -2.06% [at 11.4 µM], NCc1ccc(C(=O)O)cc1 -4.79% [at 2.29 µM], C[C@@H]1NCC[C@H](CC(=O)O)[C@H]1CC(=O)O -6.87% [at 11.4 µM], CC1(C)S[C@@H]2[C@H](NC(=O)[C@H](C(=O)O)c3ccsc3)C(=O)N2[C@H]1C(=O)O -3.26% [at 25.6 µM], O=P(O)(O)O[C@@H]1O[C@H](CO)[C@@H](O)[C@H](O)[C@@H]1O -16.5% [at 11.4 µM], CC(C)CO/N=C1/[C@H]2O[C@@H]2[C@@H](O)[C@H]2[C@H]1CCn1c(=O)n(-c3ccccc3)c(=O)n12 -6.37% [at 11.4 µM], Nc1ncnc2c1nc(-c1ccccc1)n2[C@H]1O[C@@H](CO)[C@@H](O)[C@H]1O -16.8% [at 2.29 µM], Cc1ccc(S(=O)(=O)O[C@@H]2[C@H]([C@@H]3COC(C)(C)O3)O[C@H]3OC(C)(C)O[C@@H]32)cc1 -15.9% [at 11.4 µM], CC(=O)OC[C@@H]1O[C@@H](O/N=C2/C[C@@H](O)[C@@H](O)[C@@H]3[C@@H]4C(=O)N(C(C)(C)C)C(=O)[C@H]4CC[C@@H]23)[C@H](OC(C)=O)[C@H](OC(C)=O)[C@@H]1OC(C)=O -1.47% [at 11.4 µM], CC(=O)OC[C@H]1O[C@@H](O/N=C(\C)CCN2CCc3nc(-c4ccccc4)c(-c4ccccc4)cc3C2)[C@H](OC(C)=O)[C@@H](OC(C)=O)[C@H]1OC(C)=O -0.893% [at 11.4 µM], O=C1COC(c2ccccc2O)=NN1CCCN1CCCC1 -13.6% [at 11.4 µM]

AC50, active:
FC(F)(F)c1ccccc1-c1cncnc1NCc1cccnc1 20 µM, O=[N+]([O-])c1ccc(C2=Nn3c(nnc3-c3ccc(Cl)cc3)SC2)o1 0.158 µM, COc1cccc(Nc2ncc3nc(C)c(=O)n(-c4ccccc4)c3n2)c1 5.01 µM, O=c1cnc2cnc(Oc3ccccc3)nc2n1Cc1ccc(F)cc1 15.8 µM, O=C(O/N=C\c1ccc(N2CCCCC2)c([N+](=O)[O-])c1)c1c(F)cccc1F 0.708 µM, CC(C)NCCOCCSc1ccc(Cl)cc1 5.01 µM, c1ccc(C2=NN[C@@H]3c4ccccc4-c4ccccc4N3C2)cc1 0.2 µM, Nc1nc(SCCc2ccccc2)c2[nH]cnc2n1 3.16 µM, CC(C)Cn1c(-c2nn(C)cc2Cl)n[nH]c1=S 25.1 µM, CN(C)c1ncc2nc(-c3ccccc3)c(=O)n(CCC#N)c2n1 1.58 µM, COc1ncc2nc(-c3ccc(F)cc3)c(=O)n(C)c2n1 0.501 µM, N=C(N)SCc1nc(-c2ccc(Cl)cc2)no1 1.26 µM, CC(C)(C)c1cc2cccnc2n1Cc1ccccc1 14.1 µM, Cc1cccc(NC(=S)NNC(=O)c2csc3c2CCCC3)c1 8.91 µM, CC1(C)Cc2c(sc3nc(-c4ccccc4)n(N)c(=O)c23)CO1 7.08 µM, CN1CCN(c2ncc3nc(-c4ccc(F)cc4)c(=O)n(C4CC4)c3n2)CC1 12.6 µM, CCN(CC)C(=S)SSC(=S)N(CC)CC 6.31 µM and 1.58 µM, Cc1nc(/N=C(\N)Nc2ccccc2)nc2ccccc12 5.01 µM, Cc1snc(SCC(=O)N/N=C(\N)COc2cccc(C(F)(F)F)c2)c1C#N 12.6 µM, Cc1nc2sc(C#N)c(N)c2c2c1CCCC2 2 µM, N=C1SCC(=O)N1c1nc(-c2ccccc2)cs1 1.41 µM, O=C(c1ccc([N+](=O)[O-])cc1)n1nc(-c2ccccc2)nc1NCc1ccccc1 7.08 µM, Cc1nn(-c2ccc(F)cc2)c(C)c1NS(=O)(=O)c1ccc2ccccc2c1 15.8 µM, CCN(CC)S(=O)(=O)c1ccc(C(=O)NC2=C(C(=O)OC)SCC2)cc1 12.6 µM

AC50, inactive:
CCc1ccc(NC(=O)C2CCN(S(=O)(=O)c3c(C)[nH]c(=O)[nH]c3=O)CC2)cc1, COCC(=O)N1CCC[C@@]2(CCN(Cc3ccccc3)C2)C1, CS(=O)(=O)N1CCC2(CC1)CN(C(=O)Nc1ccccc1)C2, CC[C@H]1C2=C3C(CC[C@H]4C(OCc5ccc(F)cc5C(F)(F)F)OC[C@](C)([C@@H]34)N(C(=O)OC(C)(C)C)C2)C2COC(=O)OCC21 (stereo partly specified), COc1ccc(C2C(C(=O)N3CCN(C)CC3)c3ccccc3C(=O)N2C2CCCCC2)cc1 (stereo unspecified), CCCCCN(CCCCC)C(=O)[C@H](CCC(=O)O)NC(=O)c1ccc(Cl)c(Cl)c1, COC(=O)[C@@]1(Cc2ccc(F)cc2)[C@@H]2C(=CC(=O)[C@H]2CC(=O)C(=O)N2CCCC2)CN1C(=O)c1ccccc1, CC(C)CNS(=O)(=O)c1cc(C(=O)N2CC(C)OC(C)C2)c(Cl)cc1Cl (stereo unspecified), O=C(CSc1ccccc1)Nc1ccc(NC(=O)c2ccco2)cc1, OC(COc1ccc(OCC(O)CN2CCCCCC2)cc1)CN1CCCCCC1 (stereo unspecified), NS(=O)(=O)c1cc2c(cc1Cl)NC(CSCc1ccccc1)=NS2(=O)=O, O=C(NCCCN1CCOCC1)C1COc2ccccc2O1 (stereo unspecified), O=C(O)c1cccnc1, OC(c1ccccc1)(c1ccc(F)cc1)C(c1ccccc1)N1CCOCC1 (stereo unspecified), CCO/C([O-])=N/c1c[n+](N2CCOCC2)no1, O=C(c1cccs1)N1CCN(C(=O)C(c2ccccc2)c2ccccc2)CC1, COC(=O)c1c(-c2cc(OC)c(OC)c(OC)c2)c2ccc(OCc3ccccn3)cc2c(=O)n1-c1ccc(N)cc1, COc1cc(NC(=O)c2ccc(COCC(F)(F)F)cc2)cc(OC)c1OC, CCCCCCCCCCCCCCCC(=O)NC(C)C, COCc1nnc(NC(=O)c2ccc(S(=O)(=O)N3CCCCCC3)cc2)o1, COc1ccc(C(C(=O)NC2CCCCC2)N2CCC3(CC2)OCCO3)cc1 (stereo unspecified)
